Data on 68 molecules can be found in the antibiotic and cytotoxicity screens of Wong et al. (2023).

Hit rate of the full screen: of about 39,000 compounds, about 3,300 (8.5%) were called active. This excerpt belongs to a sample that is enriched for actives.

This test deals with HepG2. The experiment in a line: cytotoxicity call (relative viability < 0.9). To be noted: 10 µM.
`C[C@H]1CN([C@@H](C)CO)S(=O)(=O)c2ccc(C#Cc3ccc(F)cc3)cc2O[C@H]1CN(C)C(=O)CN(C)C`: the cytotoxicity call was “inactive”.

Regarding `COc1ccc(S(=O)(=O)N(C)C[C@@H]2Oc3ccc(N(C)C)cc3C(=O)N([C@H](C)CO)C[C@@H]2C)cc1`, the cytotoxicity call was “inactive”. As to `CCCN(CCC)c1cc(N2CCCC2)c2ccccc2c1`, the cytotoxicity call was “active”. Then `Cc1ccc(S(=O)(=O)N(C)C[C@@H]2OCCCC[C@H](C)Oc3ccc(NC(=O)C4CCCCC4)cc3C(=O)N([C@H](C)CO)C[C@@H]2C)cc1`, with “inactive”; and `COc1ccc(CN(C)C[C@@H]2Oc3c(NS(=O)(=O)c4cn(C)cn4)cccc3C(=O)N([C@@H](C)CO)C[C@@H]2C)cc1`, with “inactive”; and `C[C@H](CO)N1C[C@H](C)[C@H](CN(C)S(=O)(=O)c2ccccc2)OCCCC[C@H](C)Oc2ccc(NC(=O)Nc3cccc4ccccc34)cc2C1=O`, with “inactive”. With `C[C@H](CO)N1C[C@H](C)[C@H](CN(C)C(=O)Nc2ccc(F)cc2)Oc2ccc(NC(=O)Nc3ccc(C(F)(F)F)cc3)cc2CC1=O`, the cytotoxicity call was “inactive”. Regarding `C[C@@H]1CN([C@@H](C)CO)C(=O)c2cc(NC(=O)Nc3cccc4ccccc34)ccc2O[C@@H]1CN(C)Cc1ccccc1`, the cytotoxicity call was “active”. With `C[C@@H]1CCCCO[C@@H](CN(C)Cc2ccc(Cl)c(Cl)c2)[C@@H](C)CN([C@@H](C)CO)C(=O)c2cc(NC(=O)Nc3ccc4c(c3)OCO4)ccc2O1`, the cytotoxicity call is “active”. For the molecule `C[C@H](CO)N1C[C@H](C)[C@H](CN(C)Cc2ccc(Cl)c(Cl)c2)OCCCC[C@H](C)Oc2ccc(NC(=O)Nc3ccc(F)cc3)cc2C1=O`, the cytotoxicity call was “active”. As to `C[C@@H]1CN([C@H](C)CO)C(=O)c2cc(Br)cnc2O[C@H]1CN(C)C(=O)Nc1ccc2c(c1)OCO2`, the cytotoxicity call is “inactive”. Regarding `O=C(O)CNc1ncccc1O`, the cytotoxicity call is “inactive”. For `COc1ccc([Si](C)(C)[C@H]2[C@H](CCO)O[C@@]3(C(=O)N(Cc4ccc(N5C(=O)c6ccccc6Oc6ccccc65)cc4)c4ccccc43)[C@@H]2C)cc1`, the cytotoxicity call is “active”. Then `COc1ccc(CN(C)C[C@@H]2OCCCC[C@H](C)Oc3ccc(NC(=O)Nc4ccc(OC)cc4)cc3C(=O)N([C@H](C)CO)C[C@H]2C)cc1`, with “inactive”; and `COc1ccc(CN(C)C[C@@H]2OCCCC[C@@H](C)Oc3ccc(NC(=O)Nc4ccccc4)cc3C(=O)N([C@@H](C)CO)C[C@@H]2C)cc1`, with “inactive”; and `C[C@H]1CN([C@@H](C)CO)C(=O)Cc2cc(NC(=O)Cc3ccccc3)ccc2O[C@H]1CN(C)Cc1ccc(Cl)c(Cl)c1`, with “active”. Turning to `Cc1noc(C)c1NC(=O)Nc1cccc2c1O[C@H](CN(C)C(=O)NC(C)C)[C@@H](C)CN([C@@H](C)CO)C2=O`, the cytotoxicity call was “inactive”.

As for `C[C@@H]1CN([C@@H](C)CO)C(=O)c2cc(NS(=O)(=O)c3ccc(F)cc3)ccc2O[C@@H](C)CCCCO[C@@H]1CN(C)C(=O)Nc1cccc2ccccc12`, the cytotoxicity call was “inactive”. Take `O=C(NCCO)c1cc2ccccc2oc1=O`: the cytotoxicity call is “inactive”. Then `C[C@@H]1CCCCO[C@@H](CN(C)Cc2ccc3c(c2)OCO3)[C@H](C)CN([C@H](C)CO)C(=O)c2cc(NC(=O)Nc3ccc4c(c3)OCO4)ccc2O1`, with “active”; and `CO[C@@H](CN(C)C(=O)Nc1ccc(C(F)(F)F)cc1)[C@H](C)CN(Cc1ccccc1Cl)[C@H](C)CO`, with “inactive”. As for `COCC(=O)N(C)C[C@H]1Oc2cc(C#CCC3CCCC3)ccc2S(=O)(=O)N([C@H](C)CO)C[C@H]1C`, the cytotoxicity call was “inactive”.

`O=C(NCc1ccccn1)C1CCNCC1`: the cytotoxicity call was “inactive”.

With `C[C@@H]1CN([C@@H](C)CO)C(=O)c2cc(NC(=O)CCC(F)(F)F)ccc2O[C@@H](C)CCCCO[C@H]1CN(C)S(=O)(=O)c1ccc(Cl)cc1`, the cytotoxicity call was “inactive”. For `Nc1ncnc2c1ncn2[C@@H]1O[C@H](CO)[C@@H](O)[C@H]1O`, the cytotoxicity call was “inactive”. For the molecule `C[C@H](CO)N1C[C@H](C)[C@@H](CN(C)S(=O)(=O)c2ccc(Cl)cc2)Oc2ccc(NC(=O)Nc3ccc(C(F)(F)F)cc3)cc2CC1=O`, the cytotoxicity call is “active”.

On to `C[C@H]1CN([C@@H](C)CO)C(=O)c2cccc(NC(=O)Nc3ccccc3)c2O[C@@H]1CN(C)C(=O)Nc1ccc(C(F)(F)F)cc1`, for which the cytotoxicity call is “inactive”. `COCC(=O)Nc1ccc2c(c1)OC[C@@H](C)N(C(=O)c1ccccc1F)C[C@@H](C)[C@H](OC)CN(C)C2=O`: the cytotoxicity call was “inactive”.

Take `O=C1OCC=C[C@H]2O[C@@]34C=CCN(c5ccc6ccccc6c5)C(=O)[C@H]3N(CCCCCO)C(=O)[C@@H]4[C@@H]12`: the cytotoxicity call was “inactive”. As for `CN1CCN(C(=O)C[C@@H]2C=C[C@@H](NC(=O)Nc3ccccc3F)[C@@H](CO)O2)CC1`, the cytotoxicity call was “inactive”. As for `C[C@@H]1CN([C@@H](C)CO)C(=O)c2cc(NS(=O)(=O)c3cn(C)cn3)ccc2O[C@@H](C)CCCCO[C@@H]1CN(C)C(=O)CCCN(C)C`, the cytotoxicity call was “inactive”. Turning to `COCCNC(=O)C[C@@H]1CC[C@H]2[C@@H](COC[C@@H](O)CN2S(=O)(=O)c2ccccc2F)O1`, the cytotoxicity call was “inactive”. In the case of `C[C@H](CO)N1C[C@H](C)[C@H](CN(C)C(=O)CN2CCOCC2)Oc2ncc(/C=C/c3ccccc3)cc2C1=O` it was “inactive”. Turning to `C[C@H]1CN([C@@H](C)CO)C(=O)Cc2cc(NC(=O)CCC(F)(F)F)ccc2O[C@H]1CN(C)Cc1ccc(C(F)(F)F)cc1`, the cytotoxicity call is “inactive”.

For `C[C@H](CO)N1C[C@H](C)[C@H](CN(C)Cc2ccc(-c3ccccc3)cc2)Oc2ccc(NC(=O)Cn3cnnn3)cc2C1=O`, the cytotoxicity call was “inactive”. Consider `CNC(=O)C[C@H]1CC[C@H]2[C@@H](COC[C@@H](O)CN2C(=O)c2ccccn2)O1`, for which the cytotoxicity call was “inactive”. Turning to `C[C@@H]1CN([C@H](C)CO)C(=O)c2cc(NS(=O)(=O)c3ccc(Cl)cc3)ccc2O[C@@H](C)CCCCO[C@H]1CN(C)C(=O)Nc1ccc(F)cc1`, the cytotoxicity call was “active”. For `CCS(=O)(=O)Nc1ccc2c(c1)C(=O)N(C)C[C@@H](OC)[C@H](C)CN(Cc1cccnc1)[C@H](C)CO2`, the cytotoxicity call was “inactive”. `CCS(=O)(=O)Nc1ccc2c(c1)C(=O)N(C)[C@@H]1CC[C@@H](CC(=O)NCc3ccccc3F)O[C@H]1CO2`: the cytotoxicity call is “inactive”. `C[C@H](CO)N1C[C@H](C)[C@@H](CN(C)Cc2ccc(Oc3ccccc3)cc2)Oc2ccc(NS(=O)(=O)c3cccs3)cc2CC1=O`: the cytotoxicity call is “inactive”. For `c1ccc(CN(CC2=NCCN2)c2ccccc2)cc1`, the cytotoxicity call was “inactive”. Turning to `C[C@H]1CCCCO[C@H](CN(C)CC2CCCCC2)[C@@H](C)CN([C@@H](C)CO)C(=O)c2cc(NC(=O)c3ccccc3)ccc2O1`, the cytotoxicity call is “inactive”. As for `CC(=O)OCCNC(=O)c1cccnc1`, the cytotoxicity call was “inactive”.

As for `C[C@@H]1CCCCO[C@@H](CN(C)S(C)(=O)=O)[C@H](C)CN([C@H](C)CO)C(=O)c2cc(NS(=O)(=O)c3cn(C)cn3)ccc2O1`, the cytotoxicity call was “inactive”. Take `O=C(C[C@H]1CC[C@@H]2[C@H](COC[C@H](O)CN2C(=O)c2ccc(F)cc2)O1)NCCCN1CCOCC1`: the cytotoxicity call was “inactive”. With `C[C@@H]1CN([C@@H](C)CO)C(=O)c2cc(NC(=O)Nc3ccccc3)ccc2O[C@@H](C)CCCCO[C@H]1CN(C)Cc1ccccc1`, the cytotoxicity call is “inactive”. On to `C[C@H]1CCCCO[C@@H](CN(C)C(=O)Nc2ccccc2)[C@@H](C)CN([C@@H](C)CO)C(=O)c2cc(NC(=O)Cc3ccccc3)ccc2O1`, for which the cytotoxicity call was “inactive”. Consider `COc1ccc(NC(=O)Nc2cccc3c2O[C@@H](CN(C)C(=O)Nc2cccc4ccccc24)[C@H](C)CN([C@@H](C)CO)C3=O)cc1`, for which the cytotoxicity call is “inactive”.

With `C[C@@H]1CN([C@@H](C)CO)C(=O)c2cc(NC(=O)Nc3cccc4ccccc34)ccc2O[C@@H]1CN(C)Cc1ccc(-c2ccccc2)cc1`, the cytotoxicity call was “inactive”. Take `C[C@@H]1CN([C@H](C)CO)C(=O)c2cc(C3=CCCC3)cnc2O[C@@H]1CN(C)S(=O)(=O)c1cn(C)cn1`: the cytotoxicity call is “inactive”. In the case of `C[C@@H]1CN([C@H](C)CO)C(=O)Cc2cc(NC(=O)Cc3cn(C)c4ccccc34)ccc2O[C@@H]1CN(C)Cc1ccc(-c2ccccc2)cc1` it was “active”.

In the case of `CC(C)NC(=O)Nc1ccc2c(c1)C(=O)N([C@H](C)CO)C[C@H](C)[C@H](CN(C)C(=O)Nc1ccc(C(F)(F)F)cc1)OCCCC[C@H](C)O2`, the cytotoxicity call is “inactive”.

For `CC(C)(C)[S@@](=O)N1Cc2cc(C(=O)N3CCCCC3)nc(-c3cccc(-c4ccccc4F)c3)c2[C@H]1CCO`, the cytotoxicity call was “inactive”. As to `O=C(C[C@@H]1C=C[C@H](NS(=O)(=O)c2ccc(F)cc2)[C@H](CO)O1)N1CCC(Cc2ccccc2)CC1`, the cytotoxicity call is “inactive”. For `C[C@@H]1CCCCO[C@@H](CN(C)Cc2ccccc2)[C@H](C)CN([C@H](C)CO)C(=O)c2cc(NC(=O)Nc3cccc4ccccc34)ccc2O1`, the cytotoxicity call is “inactive”. Take `C[C@@H]1CCCCO[C@@H](CN(C)C(=O)Nc2cccc3ccccc23)[C@H](C)CN([C@H](C)CO)C(=O)c2cc(NS(=O)(=O)c3ccc(F)cc3)ccc2O1`: the cytotoxicity call is “active”.

On to `C[C@@H]1CCCCO[C@H](CN(C)C(=O)Nc2ccc(F)cc2)[C@@H](C)CN([C@@H](C)CO)C(=O)c2cc(NC(=O)Cc3ccccc3)ccc2O1`, for which the cytotoxicity call is “inactive”. On to `C[C@H]1CN([C@@H](C)CO)C(=O)c2cccc(NC(=O)Nc3ccc4c(c3)OCO4)c2O[C@H]1CN(C)Cc1ccc(-c2ccccc2)cc1`, for which the cytotoxicity call was “inactive”. As to `Cc1cccc(C(=O)NN)c1`, the cytotoxicity call was “inactive”.

As for `C[C@@H]1CCCCO[C@H](CN(C)Cc2ccc(Cl)c(Cl)c2)[C@H](C)CN([C@@H](C)CO)C(=O)c2cc(NC(=O)Nc3ccc4c(c3)OCO4)ccc2O1`, the cytotoxicity call is “active”. In the case of `C[C@@H]1CN([C@H](C)CO)S(=O)(=O)c2ccc(C#Cc3ccc(F)cc3)cc2O[C@@H]1CN(C)S(C)(=O)=O`, the cytotoxicity call is “inactive”.

In the case of `CC(C)NC(=O)Nc1cccc2c1O[C@@H](CN(C)S(=O)(=O)c1cn(C)cn1)[C@@H](C)CN([C@H](C)CO)C2=O`, the cytotoxicity call was “inactive”. As for `C[C@@H]1CN([C@@H](C)CO)C(=O)c2cc(NC(=O)Nc3ccc4c(c3)OCO4)ccc2O[C@@H]1CN(C)C(=O)Nc1ccc(C(F)(F)F)cc1`, the cytotoxicity call is “inactive”. As for `Cc1ccc(S(=O)(=O)Nc2ccc3c(c2)C(=O)N([C@H](C)CO)C[C@H](C)[C@@H](CN(C)S(=O)(=O)c2ccc(Cl)cc2)OCCCC[C@@H](C)O3)cc1`, the cytotoxicity call is “active”. Take `C[C@@H]1CCCCO[C@H](CN(C)Cc2ccc(C(F)(F)F)cc2)[C@@H](C)CN([C@H](C)CO)C(=O)c2cc(NS(C)(=O)=O)ccc2O1`: the cytotoxicity call was “inactive”. In the case of `Cc1ccc(S(=O)(=O)Nc2cccc3c2O[C@H](CN(C)C(=O)Nc2ccc(C(F)(F)F)cc2)[C@@H](C)CN([C@@H](C)CO)C3=O)cc1` it was “inactive”; in that of `C[C@H](CO)N1C[C@H](C)[C@H](CN(C)Cc2ccc3c(c2)OCO3)OCCCC[C@H](C)Oc2ccc(NC(=O)c3ccccc3)cc2C1=O`, “inactive”. Turning to `CNC(=O)C[C@@H]1CC[C@@H]2[C@H](COC[C@@H](O)CN2C(=O)c2ccccn2)O1`, the cytotoxicity call is “inactive”.
